Data as given in PubChem BioAssay AID504832 (National Center for Advancing Translational Sciences (NCATS), 2011).
Out of some 310,000 compounds screened, about 18,000 (5.8%) were called active. Roughly 22% stayed inconclusive and do not appear here. Many of the other results were omitted from the sample, so actives are more common in it than they were. Values without a mark were called inactive. The call rests on the fitted dose curve; in most records, active means well fitted inhibition curve with a large enough effect; inconclusive means small, poorly fitted or top-dose-only effect, or another doubt; inactive means no such curve, though single readings can be large or run the other way.

Experiment: Primary qHTS for delayed death inhibitors of the malarial parasite plastid, 48 hour incubation
Details: P. falciparum luciferase growth in erythrocytes; series mostly up to 28.7 µM; activity change, negative = inhibition: at the top concentration
Procedure, shortened: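 Luciferase-expressing P. falciparum in infected erythrocytes (2% hematocrit, 0.1% parasitemia final) in RPMI 1640/0.5% Albumax were exposed to compound for 48 hours at 37 C, 5% CO2; growth read as luminescence.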
On the % scale 0 is the no-effect control and ±100 the full control effect; potency means the concentration at half of the fitted maximal effect.

Row | Compound | activity change, negative = inhibition | Potency
1 | COc1ccc2ccn(C)c2c1 | 3.12% | 
2 | COc1ccc(NC(=O)NCc2ccc3c(c2)OCO3)c(OC)c1 | 1.8% | 
3 | O=C(Cc1cccs1)NCc1cccc(C(F)(F)F)c1 | 0.71% [at 0.00184 µM] | 
4 | Cc1n[nH]c(=O)c2c1nnn2Cc1ccc(F)cc1 | 19.1% | 
5 | COc1ccc(C2=NN(C(=O)CCC(=O)O)C(c3cccs3)C2)cc1OC (stereo not drawn) | -8.8% | 
6 | O=C(Cc1ccc(Cl)c(Cl)c1)Nc1ccc(SC(F)F)cc1 | -93.2% | 
7 | COc1ccccc1CNS(=O)(=O)c1cc2c3c(c1)CCC(=O)N3CCC2 | -5.97% | 
8 | CC(=O)c1c(C)oc2ccc(NS(=O)(=O)c3ccccc3)cc12 | -5.13% | 
9 | Cc1ccc(C(=O)OCC(=O)NCc2cc(C)c(O)c(C)c2)cc1S(=O)(=O)N1CCCCC1 |  | 8.28 µM (active)
10 | COc1ccc(Cc2cc(-c3ccc(F)cc3)n[nH]c2=O)cc1 | 5% | 
11 | CCNC(=O)N1CCCC(C(=O)c2ccc(-c3ccccc3)cc2)C1 (stereo not drawn) | -11.1% | 
12 | CCN(CC(=O)N1CCCC1)S(=O)(=O)c1ccc(F)cc1 | 78.3% | 
13 | C=C(C)COc1ccc(-c2n[nH]c(C)c2-c2ccccc2)c(O)c1 |  | 1.85 µM (active)
14 | S=C(NCCCc1ccccc1)Nc1ccc(Br)cc1 | -6.46% | 
15 | CCOC(=O)N1CCN(S(=O)(=O)c2ccc(Br)cc2)CC1 | 37.3% | 
16 | COc1ccccc1OCCCC(=O)Nc1ccc2c(c1)OCCO2 | 15% | 
17 | CN(C)S(=O)(=O)c1ccc(C(=O)NCC2(N3CCOCC3)CCCCC2)cc1 | -19.4% | 
18 | COc1cccc(OCc2cc(C(=O)N3CCN(C(=O)c4ccco4)CC3)no2)c1 | -6.87% | 
19 | O=C(NCCCN1CCOCC1)C1CCCN(S(=O)(=O)N2CCCCC2)C1 (stereo not drawn) | 22.9% | 
20 | CCOc1ccc(NC(=O)CCC(=O)n2nc(C)cc2C)cc1 | 11.4% | 
21 | CCOc1ccc(CCNC(=O)CCc2nnc3ccc(N4CCCC4)nn23)cc1OCC | -17.1% | 
22 | COc1ccc(C2Nc3ccccc3C(=O)N2c2ccc(F)cc2)cc1Cn1nnc2ccccc21 (stereo not drawn) |  | 6.57 µM (active)
23 | Cn1cccc1/C=N/NC(=O)CNc1cccc2ccccc12 | -2.89% | 
24 | CCOC(=O)c1[nH]ncc1CN1CCCC(C(=O)c2ccc(OC)cc2C)C1 (stereo not drawn) | 21.3% | 

Row | Compound | activity change, negative = inhibition | Potency
25 | Cc1ccc(CNS(=O)(=O)CCNC(=O)c2ccccc2)cc1 | 1.42% | 
26 | C=C(C)COc1ccc(-c2n[nH]c(C)c2-c2ccccc2OC)c(O)c1 |  | 8.28 µM (active)
27 | CCCCn1c(CCCNC(=O)CC)nc2ccccc21 | 20.9% | 
28 | CC(=O)COc1ccc2c(-c3ccccc3)cc(=O)oc2c1 | 34.8% | 
29 | COc1cc(OC)cc(C(=O)NC2CCN(C(=O)N3c4ccccc4Sc4ccccc43)CC2)c1 |  | 13.1 µM (active)
30 | Cc1[nH]c(C)c(S(=O)(=O)N2CCN(c3cccc(C(F)(F)F)c3)CC2)c1C(=O)N1CCCC1 | 0.0799% | 
31 | CSc1ncnc2sc(C)c(C)c12 | -21.6% | 
32 | O=C(NCc1ccccc1)c1onc(CSc2nc3ccccc3[nH]2)c1C(=O)NCc1ccccc1 |  | 1.17 µM (active)
33 | COc1ccc(/C=C/C(=O)c2cc(Br)ccc(=O)c2O)cc1 |  | 13.1 µM (active)
34 | CCOc1ccc(NC(=O)c2cccc3c2C(=O)N(CC2CCCO2)C3)cc1 (stereo not drawn) | -3.69% | 
35 | CNc1nc(Nc2ccc(C)c(Cl)c2)nc(N)c1[N+](=O)[O-] | 200% | 
36 | COc1cccc(C(O)c2nc3ccccc3n2C)c1 (stereo not drawn) | 12% | 
37 | Cc1ccc2c(cnn2C(=O)CCC(=O)NC2CCCC2)c1 | 7.75% | 
38 | O=C(N[C@@H](Cc1ccccc1)C(=O)OCc1ccccc1)c1nc[nH]c1C(=O)N[C@@H](Cc1ccccc1)C(=O)OCc1ccccc1 | 25.2% | 
39 | COc1ccc(CCN(Cc2cc3cccc(C)c3[nH]c2=O)C(=O)N2CCCC2)cc1OC |  | 8.28 µM (active)
40 | COc1ccc(C(=O)NC2CCN(C(=O)Nc3ccc(F)cc3)CC2)cc1 | -0.699% | 
41 | O=C(Cn1ccc2cc(S(=O)(=O)N3CCCC3)ccc21)NCc1ccccc1 | -5.75% | 
42 | Cc1ccnc(N2CCN(C(=O)CSc3nc4ccccc4nc3N3CCCCC3)CC2)c1 |  | 13.1 µM (active)
43 | Cc1ccc(N2C(=O)C3C4C=CC(CC4)C3C2=O)cc1Br (stereo not drawn) | 0% | 
44 | CCC(C(=O)NCc1cccnc1)n1nc(C)c2sc3ccccc3c2c1=O (stereo not drawn) | 9.32% | 
45 | CC(=O)Nc1ccc(NC(=O)[C@@H](NC(=O)c2cccc(C)c2)C(C)C)cc1 | 11.3% | 
46 | Cn1cc(/C=C/c2nc3ccccc3c(=O)n2-c2cccc([N+](=O)[O-])c2)c2ccccc21 |  | 10.4 µM (active)
47 | COCCN(CCOC)C(=S)Nc1ccccc1Cl | 36.2% | 
48 | O=C(CN1CCCCC1)NC(=O)Nc1ccccc1F | -1.84% | 
